Laboratory results reported in PubChem BioAssay (NCATS).
Records with an inconclusive call do not appear. Where a call stands in place of a potency, no number is given. Activity calls are given as the source filed them. Calls come from the whole dose curve; as a rule, active = well fitted cell-killing curve with a large enough effect; inconclusive = small, poorly fitted or top-dose-only effect, or effect the other way; inactive = no such curve, though single readings can be large or run the other way.

Assays:
[1] = Quantitative High-Throughput drug screen in 47 multiple myeloma cell lines against the NCATS MIPE library collection: PCM6_Riken cell viability assay (AID 1919870); note: nearly all actives have a fitted effect of over 30% in size
Outline: (§1)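 Myeloma cells (500/well) treated with MIPE 4.0 compounds for 48 h at 37 °C, 5% CO2. Viability read as ATP via CellTiter-Glo luminescence after 5 min at RT; DMSO-only wells = 100%, media-only = 0% viability.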

[2] = Quantitative High-Throughput drug screen in 47 multiple myeloma cell lines against the NCATS MIPE library collection: RPMI8226_ATCC cell viability assay (AID 1919871); note: nearly all actives have a fitted effect of over 30% in size
Outline: as §1

[3] = Quantitative High-Throughput drug screen in 47 multiple myeloma cell lines against the NCATS MIPE library collection: OPM2_DSMZ cell viability assay (AID 1919872); note: nearly all actives have a fitted effect of over 30% in size
Outline: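 Viability readout: CellTiter-Glo luminescence following 5 min room-temperature incubation with reagent. Prior exposure: 48 h, 37C, humidified 5% CO2, 500 cells per well.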

[4] = Quantitative High-Throughput drug screen in 47 multiple myeloma cell lines against the NCATS MIPE library collection: KMS11_JCRBsus cell viability assay (AID 1919873); note: nearly all actives have a fitted effect of over 50% in size
Outline: as §1

[5] = Quantitative High-Throughput drug screen in 47 multiple myeloma cell lines against the NCATS MIPE library collection: KMS28BM_JCRB cell viability assay (AID 1919874); note: nearly all actives have a fitted effect of over 35% in size
Outline: as §1
Potency is the fitted concentration of half-maximal effect.

Row | SMILES | Potency [1] | Potency [2] | Potency [3] | Potency [4] | Potency [5]
1 | OCCC#Cc1nc(-c2ccc(F)cc2)c(-c2ccncc2)n1CCCc1ccccc1 | 23.5 µM (active) | – | – | – | –
2 | CC(C)NCC(O)COc1ccc(COCCOC(C)C)cc1 (stereo not given) | inactive | inactive | inactive | – | –
3 | Cc1ccnc(NS(=O)(=O)c2ccc(NC(=O)Nc3ccc(S(=O)(=O)Nc4nccc(C)n4)cc3)cc2)n1 | 4.69 µM (active) | – | – | – | –
4 | O=C(O)CCc1ccc(NCc2cccc(Oc3ccccc3)c2)cc1 | inactive | inactive | inactive | inactive | –
5 | Cn1cnc([N+](=O)[O-])c1Sc1ncnc2nc[nH]c12 | 11.8 µM (active) | 0.935 µM (active) | 0.833 µM (active) | – | –
6 | CC(C)(C)OC(=O)CN(Cc1ccc(Cl)cc1)Cc1ccc([N+](=O)[O-])s1 | inactive | – | – | – | –
7 | Cc1cc(SCc2sc(-c3ccc(C(F)(F)F)cc3)nc2C)ccc1OCC(=O)O | inactive | 14.8 µM (active) | inactive | – | –
8 | CN(C)c1ccc(Nc2nc(N)n(C(=O)c3c(F)cccc3F)n2)cc1 | 13.2 µM (active) | inactive | – | – | –
9 | c1ccc(-c2nn3c(c2-c2ccnc4cc(OCCN5CCOCC5)ccc24)CCC3)nc1 | 1.48 µM (active) | 20.9 µM (active) | – | – | –
10 | CC(C)(C)NCC(O)c1ccc(O)c(CO)c1 (stereo not given) | inactive | inactive | inactive | – | –
11 | Cc1cc(Nc2nc(N[C@@H](C)c3ncc(F)cn3)ncc2Cl)n[nH]1 | 6.62 µM (active) | 11.8 µM (active) | – | – | –
12 | O=c1ncn2nc(Sc3ccc(F)cc3F)ccc2c1-c1c(Cl)cccc1Cl | 13.2 µM (active) | inactive | – | – | –
13 | CCC(C)N(C)C(=O)c1cc2ccccc2c(-c2ccccc2Cl)n1 (stereo not given) | 16.6 µM (active) | – | – | – | –
14 | COc1ccc([C@@H]2CC(=O)c3c(O)cc(O[C@@H]4O[C@H](CO[C@@H]5O[C@@H](C)[C@H](O)[C@@H](O)[C@@H]5O)[C@@H](O)[C@H](O)[C@@H]4O)cc3O2)cc1O | inactive | inactive | inactive | inactive | –
15 | CCN(CC)CCCC(C)Nc1ccnc2cc(Cl)ccc12 (stereo not given) | 10.5 µM (active) | inactive | inactive | – | –
16 | OC(CN1CCC(Cc2ccc(F)cc2)CC1)c1ccc(Cl)cc1 (stereo not given) | inactive | inactive | inactive | inactive | –
17 | COc1cc2nccc(Oc3ccc(NC(=O)NC4CC4)c(Cl)c3)c2cc1C(N)=O | 16.6 µM (active) | 20.9 µM (active) | 13.2 µM (active) | 20.9 µM (active) | –
18 | CCn1cc(C(=O)O)c(=O)c2cc(F)c(N3CCNC(C)C3)c(F)c21 (stereo not given) | inactive | inactive | inactive | inactive | –
19 | Cc1cc(-c2ccc(CC(=O)Nc3ccc(-c4cccnc4)cc3)cc2)ccn1 | 11.8 µM (active) | 5.9 µM (active) | inactive | 20.9 µM (active) | –

Row | SMILES | Potency [1] | Potency [2] | Potency [3] | Potency [4] | Potency [5]
20 | Cc1c(C)c2c(c(C)c1O)CCC(C)(COc1ccc(CC3SC(=O)NC3=O)cc1)O2 (stereo not given) | 20.9 µM (active) | inactive | inactive | – | –
21 | COc1ccc(-c2ccc3c(N4CCOCC4)nc(N4C[C@@H](C)O[C@@H](C)C4)nc3n2)cc1CO | 1.48 µM (active) | 0.0935 µM (active) | 1.18 µM (active) | 0.059 µM (active) | –
22 | O=C(Nc1ccc(F)c(C(F)(F)F)c1)Nc1nnc(-c2ccncc2)s1 | 1.87 µM (active) | – | – | – | –
23 | Nc1nc2[nH]cc(CCc3ccc(C(=O)N[C@@H](CCC(=O)O)C(=O)O)cc3)c2c(=O)[nH]1 | inactive | 0.264 µM (active) | inactive | 0.59 µM (active) | –
24 | CCN(c1ccccc1)c1cc(NC)[n+](C)c(C)n1 | inactive | inactive | inactive | inactive | –
25 | CNC(=O)c1ccc(C)c(-n2c(C)cc(OCc3ccc(F)cc3F)c(Br)c2=O)c1 | 14.8 µM (active) | inactive | inactive | – | –
26 | CCOC(=O)N[C@@H]1CC[C@@H]2[C@@H](C1)C[C@H]1C(=O)O[C@H](C)[C@H]1[C@@H]2C=Cc1ccc(-c2cccc(F)c2)cn1 | inactive | 18.7 µM (active) | inactive | – | –
27 | CC(C)OC(=O)C1=CN(C(=O)c2ccc(F)c(F)c2)CC(C)(C)c2c1[nH]c1ccccc21 | inactive | inactive | inactive | inactive | –
28 | CCCCNc1cc(C(=O)O)cc(S(N)(=O)=O)c1Oc1ccccc1 | inactive | inactive | inactive | – | –
29 | NS(=O)(=O)c1cc2c(cc1Cl)NC=NS2(=O)=O | inactive | inactive | inactive | – | –
30 | CCc1cc(Nc2nccc(-c3c(-c4ccc(OC)c(C(=O)Nc5c(F)cccc5F)c4)nc4ccccn34)n2)c(OC)cc1N1CCC(N2CCN(S(C)(=O)=O)CC2)CC1 | inactive | 20.9 µM (active) | – | – | –
31 | Fc1ccc(Cl)cc1-c1nc(Nc2ccncc2)c2nccnc2n1 | 5.9 µM (active) | inactive | inactive | – | –
32 | Cc1[nH]c(=O)c(C#N)cc1-c1ccncc1 | 7.43 µM (active) | inactive | inactive | inactive | –
33 | O=NN(CCCl)C(=O)NCCCl | inactive | inactive | inactive | – | –
34 | COc1ccc(-c2oc3cc(OC)ccc3c2C(=O)c2ccc(C#N)cc2)cc1 | 5.26 µM (active) | inactive | inactive | inactive | –
35 | Cn1cnc2c(F)c(Nc3ccc(Br)cc3Cl)c(C(=O)NOCCO)cc21 | 0.166 µM (active) | 0.935 µM (active) | – | inactive | –
36 | OC[C@H](Cc1ccccc1)Nc1nc(Oc2ccc3c(c2)CCC3)nc2c1ncn2Cc1ccc(-c2ccccc2)cc1 | inactive | inactive | inactive | – | inactive
37 | Nc1ccc(S(=O)(=O)Nc2ccnn2-c2ccccc2)cc1 | inactive | inactive | inactive | – | inactive
38 | CCOc1cc(N2CCC(O)CC2)ccc1Nc1ncc2c(n1)N(C)c1ccccc1C(=O)N2C | 14.8 µM (active) | 20.9 µM (active) | 13.2 µM (active) | 3.32 µM (active) | 4.69 µM (active)
